In PubChem BioAssay AID1626 (SRMLSC, 2009):
About 2,000 (0.91%) of roughly 220,000 compounds were called active. Not shown: some 2% with an inconclusive outcome. A selection follows. Entries with a potency or affinity are not part of this list. Values without a mark were called inactive. No stated cut-off is given here; in the data, inconclusive means inhibition above about 80% without an active follow-up result; inactive means below that; test concentration not stated here.

Test: M. tuberculosis H37Rv growth inhibitors, H37Rv strain (AID 1626);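 further: bacteria incubated seven days before Alamar blue readout; 0% = bacteria only wells and 100% = bacteria with antibiotic wells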
Conditions: active compounds read high, concentration not given here
With O=C(C1CCCCC1)N1CCN(C(=O)C2CCCCC2)CC1 the inhibition was -1.95%.
Compound Cc1c(CCC(C)C)c(=O)n2c([nH]c3ccccc32)c1C#N has an inhibition of 5.47%.
Work on CCc1c(C)c(C#N)c2[nH]c3ccccc3n2c1=S yielded an inhibition of -5.86%.
Compound Cc1c(CCC(=O)O)c(=O)n2c([nH]c3ccccc32)c1C#N has an inhibition of -32.2%.
CCc1cc(=S)n2c([nH]c3ccccc32)c1C#N gave an inhibition of -2.47%.
COc1c(O)ccc2cnn(-c3ccccc3C)c(=O)c12 gave an inhibition of -8.74%.
CC1CC(C)CN(CC(O)COCCOc2ccc(Br)cc2)C1 (stereo not given) gave an inhibition of 0.51%.
In the case of CCCCN1CC[C@H]2C=CC[C@@H](C(=O)Nc3ccccc3)[C@H]2C1=O, the inhibition is reported as -7.03%.
Compound [O-][n+]1onc2c3ccnnc3ccc21 has an inhibition of 58.6%.
Cn1c(-c2ccccc2)cc(=O)c2ccccc21 showed an inhibition of 1.71%.
For c1ccc(-c2cc3c(ccc4nonc43)nn2)cc1, the inhibition was -7.6%.
Work on COc1ccc2c(c1)c(=O)cc(-c1ccccc1)n2C yielded an inhibition of -2.37%.
For CCCCCC(=O)N/N=C(\C)c1ccc(N2CCCCC2)cc1, the inhibition was -2.51%.
With CCOc1ccc2cc(C3CC(c4ccco4)=NN3S(C)(=O)=O)c(=O)[nH]c2c1 (stereo not given) the inhibition was 0.83%.
COc1ccccc1OCCSc1nc2ccccc2n1CCO showed an inhibition of -6.33%.
O=C1CC(NCc2ccc(F)cc2)C(=O)N1c1ccccc1 (stereo not given) showed an inhibition of -1.25%.
Compound CCOC(=O)N1CCN(C(=O)C2CCN(S(=O)(=O)c3ccc(C)cc3)CC2)CC1 has an inhibition of -7.16%.
Compound COc1ccccc1-n1c(SCC(=O)N2CCOCC2)nc(O)c(Cc2ccccc2)c1=O has an inhibition of -3.87%.
With C[C@@H]1C=C[C@](Cc2ccccc2)(C(=O)NCC2CC2)N1C(=O)c1ccccc1 the inhibition was -23%.
Compound COc1cc2c(cc1NC(=O)COc1ccccc1OC)oc1ccccc12 has an inhibition of 0.28%.
COc1ccccc1CC(=O)Nc1cc2oc3ccccc3c2cc1OC gave an inhibition of -9.4%.
In the case of COc1cc2c(cc1NC(=O)c1ccc3c(c1)OCO3)oc1ccccc12, the inhibition is reported as -1.46%.
COc1ccccc1NC(=S)NCc1ccc2c(c1)OCO2 gave an inhibition of 7.62%.
O=C(CN(C(=O)Cn1nnc(-c2ccc(F)cc2)n1)C1CCCC1)NC1CCCC1 gave an inhibition of 0.92%.
O=[N+]([O-])c1ccc(N2CCN(C(=S)c3cccc([N+](=O)[O-])c3)CC2)cc1 gave an inhibition of 1.74%.
Work on CCN(C1CCCCC1)S(=O)(=O)c1ccc(C(=O)O)cc1 yielded an inhibition of -11.6%.
CCO[C@H]1OC(C(=O)N2CCOCC2)=C[C@@H](c2ccccc2)[C@@H]1CCCO showed an inhibition of 0.78%.
Work on Cc1ccccc1OCCn1cc(C(=O)C(=O)N2CCOCC2)c2ccccc21 yielded an inhibition of 5.53%.
O=C(CO/N=C/c1ccccc1Cl)N1CCCc2ccccc21 gave an inhibition of 4.05%.
Compound COc1ccccc1N1CCN(C(=O)C(Sc2ccccc2)c2ccccc2)CC1 (stereo not given) has an inhibition of -2.82%.
With CC(C)NC(=O)NNC(=O)c1cc(COc2cc(Cl)cc(Cl)c2)on1 the inhibition was -6.1%.
Work on CCOC(=O)c1csc(NC(=O)COc2ccc(Cl)cc2Cl)n1 yielded an inhibition of -7.94%.
In the case of CC(=O)c1csc(COc2ccc(Cl)cc2)n1, the inhibition is reported as -4.98%.
Cc1nc(-c2cc(-c3nc(-c4ccc(C(F)(F)F)cc4)no3)no2)cs1 gave an inhibition of 7.08%.
With Cc1onc(C(=O)NN)c1-c1csc(COc2ccc(Cl)cc2)n1 the inhibition was -10.6%.
With CCOC(=O)c1sc(-c2ccc(C(F)(F)F)cc2)nc1O the inhibition was -1.38%.
For CCC(=O)NNC(=O)c1cc(COc2cc(Cl)cc(Cl)c2)on1, the inhibition was 13.9%.
Work on CCOC(=O)c1csc(COc2ccccc2Cl)n1 yielded an inhibition of -4.66%.
For O=C(/C=C/c1ccccc1[N+](=O)[O-])N1CCN(c2ccccc2F)CC1, the inhibition was 4.82%.
With O=C(O)c1ccc(S(=O)(=O)N2CCC(c3nc(-c4ccccc4Cl)no3)CC2)cc1 the inhibition was -8.76%.
For O=C(COC(=O)/C=C/c1ccc(Br)o1)Nc1ccccc1F, the inhibition was 8.52%.
Cc1ccc(C2=NC(=O)/C(=C/c3cc(O)c(O)c(Br)c3)S2)cc1 showed an inhibition of -2.49%.
Work on Cn1ncc2c(NCc3cccc(C(F)(F)F)c3)c(C(=O)O)cnc21 yielded an inhibition of -1.6%.
In the case of CCN(CC)C1CCN(C(=O)CCc2nnc(CCCCc3ccccc3)o2)C1 (stereo not given), the inhibition is reported as -6.99%.
With Cc1csc2c(N3CCN(C(=O)c4ccc(C(C)(C)C)cc4)CC3)ncnc12 the inhibition was 5.47%.
CCCC(=O)Nc1cc(-c2nn(C)c(=O)c3ccccc23)ccc1N1CCOCC1 gave an inhibition of -6.76%.
With CCCn1c(N)c(C(=O)CN2CCc3ccccc3C2)c(=O)n(C)c1=O the inhibition was 0.315%.
With CC(=O)Nc1ccc(OCC(O)Cn2c(C)nc3ccccc32)cc1 (stereo not given) the inhibition was 5.23%.
With O=C(OC1CCCCC1=O)c1cc(Cl)ccc1[N+](=O)[O-] (stereo not given) the inhibition was -3.33%.
Work on Cc1ccc(NC2(c3nnnn3-c3c(C)cccc3C)CCCCC2)cc1 yielded an inhibition of 16.4%.
Work on CCOC(=O)c1csc(COc2ccc(OC)cc2)n1 yielded an inhibition of -4.8%.
CC(=O)c1csc(COc2ccccc2)n1 gave an inhibition of -10.3%.
Work on Cc1cccc2nc(CSc3nnc(N)s3)cn12 yielded an inhibition of 0.64%.
For Cc1ccc(C(=O)N/C(=C/c2ccc(-c3ccc(Br)cc3)o2)C(=O)NC2CCS(=O)(=O)C2)cc1 (stereo not given), the inhibition was 2.02%.
Compound CCNc1ccc(C(=O)OCC)cc1NC(=O)c1cc(S(=O)(=O)N2CCOCC2)ccc1C has an inhibition of 0.89%.
O=C(CN1CC(=O)Oc2ccccc21)NCc1ccco1 showed an inhibition of 0.53%.
CCc1cc(-c2n[nH]c(C)c2-c2nc(C)cs2)c(O)cc1OC showed an inhibition of 4.46%.
Compound Cc1nn(Cc2ccccc2)c(Cl)c1C(=O)NC1CCCc2ccccc21 (stereo not given) has an inhibition of 12.6%.
With CCCNC(=O)C1CC(=O)N(c2ccc(OCC(=O)Nc3cc(C)cc(C)c3)cc2)C1 (stereo not given) the inhibition was -2.31%.
Work on O=[N+]([O-])/C=C/c1c(OCc2ccccc2)ccc2ccccc12 yielded an inhibition of 42%.
Work on CCOC(=O)COc1ccccc1/C=C\[N+](=O)[O-] yielded an inhibition of 11.3%.
With O=C(CSc1nnc(Cc2cc(=O)[nH]c(=O)[nH]2)n1-c1ccc(Cl)cc1)NC1CCCC1 the inhibition was -1.17%.
Compound COc1ccc(OC)c(C2C=C(c3ccc(C)c(C)c3)Nc3nnnn32)c1 (stereo not given) has an inhibition of 6.69%.
COc1cccc(C2=CC(c3ccc(OC)c(OC)c3OC)n3nnnc3N2)c1 (stereo not given) showed an inhibition of -9.14%.
COc1ccc(C(=O)N(C)C2CCN(C)CC2)cc1S(=O)(=O)Nc1cc(Cl)ccc1Cl showed an inhibition of -15.1%.
Cc1nc(=S)c2c([nH]1)-c1ccccc1CC21CCCCC1 showed an inhibition of 6.17%.
With Cn1c(/C=N/O)nc2ccccc21 the inhibition was -6.75%.
Compound Cc1ccc(C(=O)N/N=C/c2nc3ccccc3n2C)cc1 has an inhibition of 62.7%.
Compound Cc1ccc2cc(/C=N/NC(=O)c3ccccc3[N+](=O)[O-])c(Cl)nc2c1 has an inhibition of -0.86%.
With Cc1nn(CC(=O)Nc2ccccn2)c(C)c1[N+](=O)[O-] the inhibition was -1.31%.
Compound CCOc1cc(/C=C2/SC(=Nc3ccccc3)N(Cc3cccnc3)C2=O)ccc1OCC#N has an inhibition of -1.44%.
CCOc1ccc(/C=C2/Sc3ccc(C(=O)N4CCN(C(=O)c5ccco5)CC4)cc3N(C)C2=O)cc1OC gave an inhibition of -1.76%.
COc1cccc(C(=O)NCc2cccnc2)c1 gave an inhibition of -9.43%.
CN1C(=O)/C(=C/c2ccccc2Cl)Sc2ccc(C(=O)NCc3cccnc3)cc21 showed an inhibition of 34.2%.
With COc1ccc(C(=O)NCc2cccnc2)cc1OC the inhibition was -4.7%.
Cc1ccc(NC(=O)COc2ccc(/C=C3/SC(=Nc4ccccc4)N(Cc4cccnc4)C3=O)cc2)cc1 gave an inhibition of 2.56%.
With COc1ccc(N(C(=O)Nc2ccc(Cl)cc2)C2=NCCC2)cc1 the inhibition was -4.11%.
With CCCN(CCC)CCCNC(=S)Nc1ccc2nc(N3CCN(C)CC3)cc(C)c2c1 the inhibition was -1.09%.
CCN(CC)C(NC(=O)Cc1ccccc1)C(Cl)(Cl)Cl (stereo not given) gave an inhibition of -7.35%.
For O=c1[nH]c(-c2ccccc2)nc2sc(-c3ccccc3)cc12, the inhibition was 0.66%.
Compound O=c1[nH]c(-c2ccncc2)nc2ccccc12 has an inhibition of -5.72%.
Cc1sc2nc(-c3ccccc3)[nH]c(=O)c2c1-c1ccccc1 gave an inhibition of -4.26%.
O=c1[nH]c(-c2ccccn2)cc2ccccc12 gave an inhibition of -4.45%.
With c1ccc(-c2nc3ccccc3[nH]2)nc1 the inhibition was -3.79%.
Compound O=c1[nH]c(-c2cccnc2)nc2sc(-c3ccccc3)cc12 has an inhibition of 6.5%.
For c1ccc(-c2nc3cc4ccccc4cc3[nH]2)nc1, the inhibition was -3.91%.
Compound Cc1sc2nc(-c3ccncc3)[nH]c(=O)c2c1-c1ccccc1 has an inhibition of -3.4%.
O=[N+]([O-])c1cc(C(F)(F)F)ccc1NCCCN1CCOCC1 showed an inhibition of 7.61%.
COc1cc(C(=O)Nc2cc(C)cc(C)c2)c(-n2cnnn2)cc1OC showed an inhibition of 5.79%.
CCC(C)OC(=O)C1=C(C)O[C@]23OC(N)=C(C#N)[C@]12C(=O)c1ccccc13 (stereo not given in full) showed an inhibition of 3.72%.
Work on Clc1ccc(-c2ccn[nH]2)cc1 yielded an inhibition of 58.5%.
COC(=O)c1ccc(NS(=O)(=O)c2ccc3c(c2)oc(=O)n3C)cc1 showed an inhibition of -7.58%.
CCOC(=O)C1CCN(c2nc(C)cc(C)c2C#N)CC1 gave an inhibition of 2.49%.
For Cn1c(SC2=CS(=O)(=O)c3ccccc32)nc2ccccc21, the inhibition was 54.9%.
Cc1cc(C)nc(SC2=CS(=O)(=O)c3ccccc32)n1 showed an inhibition of 3.84%.
